Reference: PubChem BioAssay (NCATS)
Results filed as inconclusive are left out. The source made the active and inactive calls. Unless noted, calls follow the shape of the dose curve; as a rule, active = well fitted curve in either direction with a large enough effect (not every such curve was filed as active); inconclusive = small, poorly fitted or top-dose-only effect, or another doubt; inactive = flat fitted curve, though single readings scatter.

Legend:
[1] = target: Lysosomal acid glucosylceramidase (Homo sapiens) (UniProt P04062); experiment: Glucocerebrosidase-p2 (AID 348; in the data active = potency below about 10 µM; also: potency is read from the fitted curve at half-maximal effect); settings: purified GBA, blue fluorogenic substrate, 40 min
Sequence of Lysosomal acid glucosylceramidase (Homo sapiens) (P04062 whole entry, looked up): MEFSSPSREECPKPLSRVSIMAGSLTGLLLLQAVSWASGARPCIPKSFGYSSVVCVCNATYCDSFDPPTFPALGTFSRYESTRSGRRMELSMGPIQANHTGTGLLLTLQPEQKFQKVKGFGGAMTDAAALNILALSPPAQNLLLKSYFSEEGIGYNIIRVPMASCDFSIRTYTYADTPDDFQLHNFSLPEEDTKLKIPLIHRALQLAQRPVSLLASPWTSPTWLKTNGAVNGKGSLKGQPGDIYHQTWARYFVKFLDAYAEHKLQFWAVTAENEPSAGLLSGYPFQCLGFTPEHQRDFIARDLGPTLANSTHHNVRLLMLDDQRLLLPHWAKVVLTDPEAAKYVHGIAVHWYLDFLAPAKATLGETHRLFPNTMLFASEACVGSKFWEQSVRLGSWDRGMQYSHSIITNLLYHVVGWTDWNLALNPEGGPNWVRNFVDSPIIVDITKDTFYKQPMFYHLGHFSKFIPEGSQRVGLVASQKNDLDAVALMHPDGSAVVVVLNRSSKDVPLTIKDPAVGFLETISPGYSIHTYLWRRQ
Procedure, shortened: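 Compounds titrated from 0.6 nM upwards against 0.2 nM enzyme in pH 5.9 citric acid/KH2PO4, taurocholate, tween-20; blue fluorogenic substrate 80 uM, 40 min room temperature, stopped and read Ex 365/Em 440 for AC50.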

[2] = AP1 Signaling Pathway (AID 357); settings: ME-180 AP-1-bla reporter, EGF-induced, beta-lactamase ratio, 5 h; at 7.69 µM (top of the series) unless noted; also: % is scaled to controls: 0 for no effect and ±100 for the full control effect
Procedure, shortened: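 ME-180 cells with beta-lactamase reporter under AP-1 response element, stimulated with EC50 EGF; compounds tested in titration series, 5 h at 37 °C. CCF4 substrate added 2.5 h at room temperature; 460/530 nm emission ratio gave %activity and AC50.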

[3] = NFAT Signaling Pathway (AID 444); settings: Jurkat NFAT-bla M1, carbachol, beta-lactamase ratio, 5 h; at 7.69 µM (top of the series) unless noted;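 also: carbachol stimulus at about its EC50 of 1 µM final; % is scaled to controls: 0 for no effect and ±100 for the full control effect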
Procedure, shortened: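 Jurkat cells carrying an NFAT-driven β-lactamase reporter and co-transfected muscarinic M1 receptor were treated with compound plus carbachol (1 uM final, an EC50 level) for 5 h at 37 °C. CCF4 loading followed for 1 h at RT; 460/530 nm ratio gave %activity.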

[4] = Stat Signaling Pathway (AID 446); settings: ME-180 SIE beta-lactamase reporter, IL-6 stimulated, 5 h; at 7.69 µM (top of the series) unless noted;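 also: ME-180 cervical cancer cells given 40 pM IL-6 alongside compound; SIE-controlled beta-lactamase reporter measured as 460/530 nm FRET emission ratio; % is scaled to controls: 0 for no effect and ±100 for the full control effect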
Procedure, shortened: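 IL-6/STAT signaling read in ME-180 cells via an SIE beta-lactamase reporter. Stimulus was 40 pM IL-6 (its AC50) for 5 hrs, so both activation and inhibition register.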

[5] = target: Glucocorticoid receptor (Homo sapiens) (UniProt P04150); experiment: GR-GFP Redistribution (AID 450;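 active = compounds whose dose series gives a full or clear partial fitted curve of increased nuclear translocation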; also: potency is read from the fitted curve at half-maximal effect); settings: U2OS GR-GFP nuclear translocation, laser cytometry, 2 h
Sequence of Glucocorticoid receptor (Homo sapiens) (P04150 whole entry, looked up, the tested form may be a part): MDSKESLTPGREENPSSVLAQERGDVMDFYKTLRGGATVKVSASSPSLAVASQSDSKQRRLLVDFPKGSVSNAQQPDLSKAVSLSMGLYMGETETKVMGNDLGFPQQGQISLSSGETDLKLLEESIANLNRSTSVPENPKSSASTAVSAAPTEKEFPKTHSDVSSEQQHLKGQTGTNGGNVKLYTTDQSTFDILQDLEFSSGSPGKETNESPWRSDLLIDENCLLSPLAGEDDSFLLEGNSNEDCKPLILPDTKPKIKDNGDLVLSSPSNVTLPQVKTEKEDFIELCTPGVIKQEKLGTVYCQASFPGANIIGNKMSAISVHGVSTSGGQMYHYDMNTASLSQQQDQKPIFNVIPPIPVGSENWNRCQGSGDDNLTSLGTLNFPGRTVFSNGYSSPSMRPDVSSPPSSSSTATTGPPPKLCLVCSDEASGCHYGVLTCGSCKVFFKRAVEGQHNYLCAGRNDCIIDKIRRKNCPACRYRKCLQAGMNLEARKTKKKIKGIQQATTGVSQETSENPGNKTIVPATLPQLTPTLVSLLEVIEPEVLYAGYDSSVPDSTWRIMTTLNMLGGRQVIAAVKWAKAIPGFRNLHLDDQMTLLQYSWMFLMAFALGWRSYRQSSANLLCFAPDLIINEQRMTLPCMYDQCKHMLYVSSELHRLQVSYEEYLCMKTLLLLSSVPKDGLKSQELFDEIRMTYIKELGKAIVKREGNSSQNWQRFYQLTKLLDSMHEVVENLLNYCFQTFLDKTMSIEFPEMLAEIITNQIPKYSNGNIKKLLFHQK

[6] = target: Glucocorticoid receptor (Homo sapiens) (UniProt P04150); experiment: GR-EFC Redistribution (AID 451; calls by dose curve; also: potency is read from the fitted curve at half-maximal effect); settings: CHO-K1 GR-EFC translocation, beta-gal luminescence, 2 h
Procedure, shortened: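 CHO-K1 cells stably expressing nuclear-localized β-gal enzyme acceptor and GR fused C-terminally to the enzyme donor fragment; ligand-driven nuclear translocation restores β-gal by complementation. Compounds titrated up to 46 uM final, 2 h at 37 °C; luminescence read.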

[7] = target: Mitogen-activated protein kinase 10 (Mus musculus) (UniProt Q61831); experiment: JNK3 AlphaScreen Assay (AID 530); settings: JNK3 lysate, c-Jun phosphorylation; series mostly up to 11.4 µM;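 also: kinase came from lysate of stimulated human HepG2 cells; signal reports phosphorylation of biotinylated GST-cJun 1-79 at Ser73 with 10 µM ATP; % is scaled to controls: 0 for no effect and ±100 for the full control effect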
Procedure, shortened: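 Inhibitors reduce antibody binding to phosphorylated biotin-cJun, lowering AlphaScreen luminescence. Lysates from HepG2 cells pre-activated by IL-1beta plus TNF-alpha supplied JNK3; compounds were titrated.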

[8] = target: 3',5'-cyclic-AMP phosphodiesterase 4B (Homo sapiens) (UniProt Q07343); experiment: qHTS Assay for Inhibitors of PDE-IV (AID 607; active = well fitted activation curve with a large enough effect in the main read-out, with a control signal flat, not every such curve was filed as active; also: % of control where 0% means no effect); settings: HEK293 ACTOne CNG channel cells, membrane potential fluorescence; series mostly up to 22.9 µM
Sequence of 3',5'-cyclic-AMP phosphodiesterase 4B (Homo sapiens) (Q07343 whole entry, looked up): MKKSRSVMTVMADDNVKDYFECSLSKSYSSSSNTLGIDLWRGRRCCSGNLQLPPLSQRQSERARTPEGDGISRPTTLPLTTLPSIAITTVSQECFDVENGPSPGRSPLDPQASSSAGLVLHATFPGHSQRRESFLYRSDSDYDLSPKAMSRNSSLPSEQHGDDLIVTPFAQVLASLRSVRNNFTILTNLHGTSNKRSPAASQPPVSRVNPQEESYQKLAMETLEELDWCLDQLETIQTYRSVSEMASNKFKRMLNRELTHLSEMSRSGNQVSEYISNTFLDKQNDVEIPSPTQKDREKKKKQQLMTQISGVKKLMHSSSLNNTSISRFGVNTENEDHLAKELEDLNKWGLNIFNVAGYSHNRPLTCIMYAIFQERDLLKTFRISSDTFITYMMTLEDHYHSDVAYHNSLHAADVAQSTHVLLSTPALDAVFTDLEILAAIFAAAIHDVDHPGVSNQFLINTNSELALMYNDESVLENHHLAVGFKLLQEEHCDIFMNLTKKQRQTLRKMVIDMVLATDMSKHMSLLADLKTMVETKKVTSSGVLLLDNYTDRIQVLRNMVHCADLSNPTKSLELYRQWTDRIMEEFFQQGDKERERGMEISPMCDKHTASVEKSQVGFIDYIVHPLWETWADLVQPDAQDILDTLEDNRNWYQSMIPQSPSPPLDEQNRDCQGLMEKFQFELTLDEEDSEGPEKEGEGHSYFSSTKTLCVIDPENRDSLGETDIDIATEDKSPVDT
Procedure, shortened: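 Live HEK293 cells with a modified cyclic nucleotide-gated (CNG) channel report intracellular cAMP via membrane-potential dye fluorescence (ex 535/em 590 nm). Endogenous PDE-IV was targeted. Compounds were tested at up to 22.9 uM final; RO 20-1724 100 uM served as control.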

[9] = qHTS Assay for Identification of Small Molecule Agonists for Hypoxia Response Element Signaling Pathway (AID 914; active = well fitted activation curve with a large enough effect in the signal ratio, with a control signal flat, not every such curve was filed as active; the % refers to the signal ratio; also: % of control where 0% means no effect); settings: ME-180 (cervical carcinoma) HRE-bla reporter, beta-lactamase ratio, CoCl2, 17 h; activation: active compounds read high
Procedure, shortened: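 In Opti-MEM containing 0.5% dialyzed FBS and 10 mM HEPES, ME-180 HRE-bla cells received a compound titration and EC50 CoCl2. They were incubated 17 hours, then CCF4-loaded 2.5 hours at room temperature before ratio reading.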

Nc1ccc(-c2ccc(Nc3cc(S(=O)(=O)O)c(N)c4c3C(=O)c3ccccc3C4=O)cc2)c(S(=O)(=O)O)c1
inactive: Potency [1] > 11.4 µM | activity change, negative = inhibition [2] 3.81% | activity change, negative = inhibition [3] -2.33% | activity, negative = inhibition [4] -2.95% | Potency [5] > 46 µM | Potency [6] > 9.22 µM | Potency [7] | Potency [8] | activation [9] -7.34%

O=C1OC2(c3ccc(O)cc3Oc3cc(O)ccc32)c2c1c(-c1ccccc1)c(-c1ccccc1)c(-c1ccccc1)c2-c1ccccc1
inactive: Potency [1] > 11.4 µM | activity change, negative = inhibition [2] -28.2% | activity change, negative = inhibition [3] 5.71% | activity, negative = inhibition [4] -17.7% | Potency [6] > 9.22 µM | Potency [7] | Potency [8]

CC(C)Cn1cnc2c(SCc3ccccn3)nc(N)nc21
inactive: Potency [1] > 11.4 µM | activity change, negative = inhibition [2] -13.7% | activity change, negative = inhibition [3] 8.93% | activity, negative = inhibition [4] -1.91% | Potency [5] > 46 µM | Potency [6] > 9.22 µM | Potency [7] | activation [9] 13.1%

C[C@@H]1CCCC(CC(=O)O)(CC(=O)O)C1
inactive: Potency [1] > 11.4 µM | activity change, negative = inhibition [2] -2.04% | activity change, negative = inhibition [3] -0.409% | activity, negative = inhibition [4] 6.41% | Potency [5] > 46 µM | Potency [7] | Potency [8]

O=C(O)[C@@H](Br)[C@@H](Br)c1ccccc1[N+](=O)[O-]
inactive: Potency [1] > 11.4 µM | activity change, negative = inhibition [2] 3.89% | activity change, negative = inhibition [3] 10.2% | activity, negative = inhibition [4] -0.793% | Potency [5] > 46 µM | Potency [6] > 9.22 µM | Potency [7] | Potency [8] | activation [9] 6.66%

O=C(O)[C@@H]1CCCN1Cc1ccc2c(c1)OCO2
inactive: Potency [1] > 11.4 µM | activity change, negative = inhibition [2] 2.76% | activity change, negative = inhibition [3] 10.2% | activity, negative = inhibition [4] 0.869% | Potency [5] > 46 µM | Potency [6] > 9.22 µM | Potency [7] | Potency [8] | activation [9] 7.45%

c1ccc2nc(CC[C@@H]3CCCCN3)ccc2c1
inactive: Potency [1] > 11.4 µM | activity change, negative = inhibition [2] 7.07% | activity change, negative = inhibition [3] -3.97% | activity, negative = inhibition [4] -5.39% | Potency [5] > 46 µM | Potency [6] > 9.22 µM | Potency [7] | Potency [8] | activation [9] -14.2%
